Screen size: about 360,000 compounds; about 17,000 (4.7%) were called active. Not shown: some 5% with an inconclusive outcome. The sample as a whole holds a higher share of actives than the screen did. A number with no mark means an inactive call. Rule as the data show it: active = activity change below about -50%; inconclusive = mostly about -30% to -49%; inactive = weaker than that.
Assay: qHTS for Inhibitors of Inflammasome Signaling: IL-1-beta AlphaLISA Primary Screen
Details: THP-1 LPS/ATP IL-1B secretion, 16 h; at 57.5 µM, stronger effect = lower value
Procedure, shortened: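 Secreted IL-1B measured by AlphaLISA bead assay after 16 h compound exposure of THP-1 cells; compounds (final up to 57.5 uM) added 1 h before LPS (250 ng/mL) and ATP (1.25 mM) stimulation; lower signal means less secretion.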
% is scaled to controls: 0 for no effect and ±100 for the full control effect.

| Structure (SMILES) | activity change |
| --- | --- |
| CC(=O)NCC(O)c1ccc([N+](=O)[O-])cc1 (stereo not drawn) | 0.816% |
| O=C(Nc1ccc(C(=O)O)cc1)/C(=C/c1ccc([N+](=O)[O-])cc1)NC(=O)c1ccccc1 | -62.1% (active) |
| CCC1Nc2ncnc(N3CCN(c4ccccc4)CC3)c2N(Cc2ccc(Cl)cc2)C1=O (stereo not drawn) | -19.1% |
| O=C(Nc1ccc(Cl)cc1)N1CCc2[nH]c3ccccc3c2C1 | -18.5% |
| COc1cc2c(cc1OC)C(/C=C/c1ccco1)=NCC2 | -75.5% (active) |
| NC(=O)CSc1nnc(-c2cccc(S(=O)(=O)N3CCOCC3)c2)o1 | -7.22% |
| Cc1sc2ncnc(N3CCC(C(=O)NNC(=O)c4ccc(F)cc4)CC3)c2c1C | -23.3% |
| CC1CCN(c2nc3c(c(=O)[nH]c(=O)n3C)n2CCCc2ccccc2)CC1 | 14.1% |
| CC1CN(CCOc2ccccc2[N+](=O)[O-])CC(C)O1 (stereo not drawn) | 7.14% |
| O=c1c2ccccc2oc2nc(C3CCCCC3)n(Cc3ccco3)c(=O)c12 | -16.6% |
| CC1CC(=O)N(CC(=O)Nc2cccc(Cl)c2)c2ccccc2S1(=O)=O (stereo not drawn) | -6.86% |
| CNc1ccc(SC#N)cc1 | -70.1% (active) |
| O=S(=O)(O)c1cc2onnc2c2ccccc12 | 0% |
| C=CCn1c(CCNC(=O)c2ccccc2F)nnc1SCC(=O)Nc1ccc(OC)cc1 | 0.328% |
| CC(OC(=O)CNC(=O)c1ccco1)C(=O)Nc1ccc(Cl)cn1 (stereo not drawn) | 12.3% |
| Cn1c(=O)[nH]c(=O)c2c1nc(NCCCn1ccnc1)n2Cc1cccc(Br)c1 | 58.2% |
| Cc1cccc(NC(=O)c2ccc(COc3ccccc3[N+](=O)[O-])o2)n1 | 6.94% |
| COc1ccc(CCn2c(=N)c(C(=O)NCC3CCCO3)cc3c(=O)n4cccc(C)c4nc32)cc1OC (stereo not drawn) | -11.6% |
| COc1cccc(C2c3[nH]c4ccccc4c3CCN2Cc2cccc(C)n2)c1 (stereo not drawn) | -5.35% |
| CC(C)N(C(=O)CSc1nc(COc2ccccc2)nc2ccccc12)C(C)C | -71.7% (active) |
| CC1(Cc2ccccc2C#N)C(=O)Nc2ccc(-c3ccc4[nH]ccc4c3)cc21 (stereo not drawn) | 90.5% |
| O=C1Nc2ccccc2-n2nnnc2C1N1CCN(c2cccc(C(F)(F)F)n2)CC1 (stereo not drawn) | -29.2% |

| Structure (SMILES) | activity change |
| --- | --- |
| O=C(/C=C/c1ccc(Cl)cc1)N1CCN(c2ccccc2[N+](=O)[O-])CC1 | -78.3% (active) |
| CCOC(=O)N1CCN(C(=O)c2ccc(S(=O)(=O)Nc3cccc(C(F)(F)F)c3)cc2)CC1 | 0.178% |
| COC(C[C@@H]1O[C@@H]1C(=O)[C@H](C)OCc1ccccc1)OC | 8.19% |
| CC(=O)c1c(N2CCN(c3ccc(F)cc3)CC2)nc(=S)n(-c2ccccc2)c1C | -79.7% (active) |
| COc1ccc(N2CCN(C3CCCCC3NS(=O)(=O)c3ccccc3)CC2)cc1 (stereo not drawn) | -0.438% |
| Cc1coc2c(O)cc3c(c12)OC1(N2CCCCC2)C(=O)NCCCC31 (stereo not drawn) | -99.3% (active) |
| COC(=O)c1ccc(COC(=O)c2cnc(Cl)c(Cl)c2)cc1 | -13.4% |
| O=C(/C=C\c1ccc2c(c1)OCO2)NC1(C(=O)Nc2ccc3c(c2)OCCO3)CCCCC1 | -1.03% |
| COc1ccc(/C=C2/C(=O)OCc3cc(OC)c(OC)cc32)c(OC)c1 | -74.3% (active) |
| Cc1ccccc1-c1nc(NC(C)C)nc2cc(-c3ccccc3)sc12 | 19.3% |
| O=C(Nc1cccc(Br)c1)c1ccc2snnc2c1 | -14.1% |
| S=C(NC1CCCCC1)NN1CCOCC1 | 31.1% |
| O=C(CCCOc1ccc(Cl)cc1Cl)NNC(=O)C1CCC1 | -7.73% |
| O=C1c2ccncc2C(=O)N1C1CCCCC1 | -1.14% |
| Cc1ccc(NC(=O)[C@H](Cc2ccccc2)NC(=O)CC[C@H]2O[C@@H](n3ccc(=O)[nH]c3=O)[C@H](O)[C@@H]2O)cc1C | 6.2% |
| O=[N+]([O-])c1ccc(N=NNc2ccc([N+](=O)[O-])cc2)cc1 | -3.41% |
| O=c1c2c(nc3n1CCCCC3)sc1c(O)cccc12 | 24.7% |
| CCCCn1c(-c2cccc(C)c2)nc2cc3[nH]c(=O)c(C(C)C)nc3cc21 | -61% (active) |
| CC(=NC1CCN(Cc2ccccc2)CC1)c1c(O)[nH]c(=O)[nH]c1=O | 4.26% |
| CC(C)c1cccc(C(C)C)c1Nc1cn[nH]c1 | -1.8% |
| Cc1nn(CC(=O)Nc2ccc(F)cc2)c(=O)c2ccccc12 | -1.55% |
